An excerpt weighted towards active compounds, which were near 2.6% of everything screened.
Cruzain inh Det: cruzain (T. cruzi) inhibition with detergent; P25779; purified cruzain, Z-FR-AMC fluorescence, 0.01% Triton; Potency, µM, without a hit: max response, negative = inhibition, actives largely listed as inhibitors; 200,000 compounds, 0.43% hits;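 note: plate controls were neutral wells for no effect and buffer without enzyme for full effect; nearly all actives have a fitted effect of over 40% in size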
Target sequence (P25779 123-467 limits assumed): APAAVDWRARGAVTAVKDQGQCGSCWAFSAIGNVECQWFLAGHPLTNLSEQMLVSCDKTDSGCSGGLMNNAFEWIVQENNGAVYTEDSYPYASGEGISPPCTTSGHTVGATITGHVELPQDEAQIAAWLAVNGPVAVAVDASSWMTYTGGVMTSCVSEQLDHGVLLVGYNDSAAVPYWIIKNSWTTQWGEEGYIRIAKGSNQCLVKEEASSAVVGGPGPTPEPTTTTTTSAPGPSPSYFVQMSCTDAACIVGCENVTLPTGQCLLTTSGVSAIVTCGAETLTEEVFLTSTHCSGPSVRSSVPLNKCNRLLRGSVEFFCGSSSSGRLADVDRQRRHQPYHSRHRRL
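Cruzain (1.5 nM) preincubated 15 min at RT with compound in 100 mM sodium acetate pH 5.5, 5 mM DTT, 0.01% Triton X-100. Reaction started with 2 uM Z-FR-AMC; AMC fluorescence (ex 360/em 450 nm) change over 60 s gave rate.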
Cruzain noTriton: inhibitors of Trypanosoma cruzi cruzain without detergent; purified cruzain, Z-FR-AMC fluorescence, no detergent; P25779; 200,000 compounds, 2.3% hits; AID 1476; Potency, µM, for the others: max response, negative = inhibition, usual class: inhibitors;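 note: plate controls were enzyme without inhibitor for no effect and buffer without enzyme for full effect; nearly all actives have a fitted effect of over 40% in size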
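Detergent-free condition (0.00005% Triton X-100) in acetate buffer pH 5.5 with DTT. 1.5 nM enzyme and compound were pre-mixed 15 min, then 2 uM Z-FR-AMC substrate added; reaction progress from fluorescence change between first and third reads (60 s).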
Starred values were filed as active, the others as inactive; ? = inconclusive. Calls come from the whole dose curve; as a rule, active = well fitted curve in the direction sought with a large enough effect; inconclusive = small, poorly fitted or top-dose-only effect, or another doubt; inactive = no such curve, though single readings can be large; an effect the other way counts as inactive or inconclusive. Potency is the fitted concentration of half-maximal effect.

SMILES | Cruzain inh Det | Cruzain noTriton
CCCCn1c(C(C)NC(=O)CCC)nc2ccccc21 (stereo unspecified) | 3% | 0%
CC(=O)N1CCCc2cc(S(=O)(=O)NCc3ccc(C)cc3)ccc21 | 1% | -16%
COc1ccc(C2C(C#N)=C(N)N3C(=C2C#N)Sc2ccccc23)cc1 (stereo unspecified) | -7% | 6.3µM*
COC(=O)c1c(NC(=S)Nc2ccc(CC(=O)O)cc2)sc(C)c1C | -11% | 8%
COc1ccc(COc2cc(-c3cccc(OC)c3)nc3ccc(NC(C)=O)cc23)cc1 | 1% | ?
CC(C)(C)C(=O)Nc1ccc(Oc2ccc3c(c2)C(=O)N(c2ccc(O)cc2)C3=O)cc1 | 0% | -11%
COc1ccc(N/C=C\C(=O)c2ccc3c(c2)OCO3)cc1OC | -7% | 3%
O=C(NC1CCCCC1)c1ccc2c(c1)N(Cc1ccccc1Cl)C(=O)c1ccccc1S2 | 2% | 10µM*
CCOc1ccc(NC(=O)c2oc3ccccc3c2NC(=O)C(C)Oc2ccccc2)cc1 (stereo unspecified) | -5% | 32µM*
COc1cc(C2C(C(=O)OC(C)C)=C(C)Nc3[nH]c(=O)[nH]c(=O)c32)ccc1O (stereo unspecified) | -4% | -13%
CC(C)c1ccc(CN(Cc2ccco2)c2cnc(S(C)(=O)=O)nc2C(=O)Nc2ccc(F)cc2)cc1 | -3% | 16µM*
O=C(NCc1cccc(Cl)c1)c1cc2c(s1)-c1ccccc1SC2 | -6% | 25µM*
Cc1cccc(CSc2cccc3cccnc23)c1 | -2% | 8%
Clc1ccccc1CN1CCN(c2ccccc2Cl)CC1 | -3% | 8%
O=C(N/N=C/c1c(O)n(CCC2=CCCCC2)c(=S)[nH]c1=O)c1ccccc1 | 3% | -4%
CC1=C(C(=O)Nc2ccccc2C)C(c2cccs2)NC(=S)N1 (stereo unspecified) | -1% | -6%
COc1ccc(C(=O)O/N=C/c2ccc(S(=O)c3ccc(Cl)cc3)nc2)cc1 (stereo unspecified) | 5% | ?
O=C(NCc1ccco1)C1CCC(CNS(=O)(=O)c2cccc3cccnc23)CC1 (stereo unspecified) | 2% | -3%
COc1ccccc1Nc1nc(-c2ccccc2Cl)c2cc(Br)ccc2n1 | 4% | 18%
CCC(=O)NC(=S)Nc1ccc(S(=O)(=O)NC(C)=O)cc1 | -2% | -3%
Cc1cc(NC(=O)c2ccc(Cl)c(Cl)c2)ccc1-c1cc2ccccc2oc1=O | 2% | 17%
Cc1cccc(OCC(=O)N(Cc2ccccc2)c2ccccn2)c1 | -6% | -10%
CC1=C(c2ccc(C)c(C)c2)S(=O)(=O)N=C1N1CCN(c2cccc(C)c2)C(C)C1 (stereo unspecified) | -5% | -8%
c1ccc(-c2nnc(-c3ccccn3)nc2NC2CCCCC2)cc1 | 0% | 13%
O=S(=O)(N/N=C1\CC(c2ccccc2)Oc2ccccc21)c1ccccc1 (stereo unspecified) | -1% | -23%
SMILES | Cruzain inh Det | Cruzain noTriton
COc1cccc(C(=O)Nc2ccc(Cl)c(C(F)(F)F)c2)c1 | -13% | -9%
CCOP(=O)(OCC)C(NC(=O)c1ccc(Cl)cc1)=C(Cl)Cl | 2% | 5%
CCOC(=O)c1c(NC(=O)Nc2cccc(Cl)c2)sc(C)c1C | 0% | 25µM*
Cc1nn(-c2ccccc2)c(N2CCCC2)c1/C=C1\N=C(c2ccc(F)cc2)OC1=O | 0.4µM* | 0.32µM*
COc1ccc(Oc2c(C)oc3c(CN(C)C)c(O)ccc3c2=O)cc1 | 5% | 7%
COc1ccc(C2C(C(C)=O)=C(C)N=c3s/c(=C/c4ccc5c(c4)OCO5)c(=O)n32)cc1 (stereo unspecified) | -6% | 10µM*
Cc1ccc(S(=O)(=O)NNC(=O)CCC(=O)Nc2ccc(C)c(C)c2)cc1 | 7% | 7%
O=C(COC(=O)C12CC3CC(CC(C3)C1)C2)Nc1nc2c(F)c(F)c(F)cc2s1 | -6% | -13%
Cc1sc(NC(=O)/C=C/c2ccc(C(C)C)cc2)c(C#N)c1C | 1% | 25µM*
CCOC(=O)c1c(NC(=O)CSc2c[nH]c3ccccc23)sc2c1CCC2 | -5% | 32µM*
Cc1ccc(OCc2nc3ccccc3n2Cc2ccccc2Cl)cc1 | -8% | -5%
Cc1ccc(C(=O)N(CN2CCCC2=O)c2ccc(F)cc2)cc1C | 6% | -4%
O=C(Nc1noc2ccccc12)c1cccc(Cl)c1Cl | -4% | 25µM*
C=CCn1cc(C(=O)NCc2ccc3c(c2)OCO3)c(=O)c2cc(S(=O)(=O)N(CC)CC)ccc21 | 7% | ?
CCCOc1ccc(-c2c(C(=O)N/N=C/c3ccc(OCC)cc3)nnn2-c2nonc2N)cc1 | -15% | 10µM*
COc1ccccc1C(=O)Nc1nnc(SCC(=O)Nc2ccc3c(c2)oc2ccccc23)s1 | 2% | 13µM*
O=C(NC1CCCC1)c1ccc2c(c1)N(Cc1ccccc1Cl)C(=O)c1ccccc1S2 | 0% | ?
CCOC(=O)c1ccc(S(=O)(=O)NCC(c2ccc(N(C)C)cc2)c2c[nH]c3ccccc23)cc1 (stereo unspecified) | -4% | ?
CCCC(=O)NCCCc1nc2ccccc2n1CCC | -2% | -2%
O=C(N/N=C/C(Br)=C/c1ccccc1)c1n[nH]c2c1CCC2 | -7% | 16µM*
CCOC(=O)c1ccc(NC(=O)Cc2noc3ccc(C)cc23)cc1 | -1% | 6%
CC1=CC(=O)C=C(C)C1=NOC(=O)/C=C\c1ccccc1 | -4% | -1%
O=C(Nc1ccc(Cl)c(C(F)(F)F)c1)C(Cc1ccccc1)NS(=O)(=O)c1cccc2nsnc12 (stereo unspecified) | -9% | 20µM*
Nc1ccc(C(=O)Nc2nc3ccccc3s2)cc1 | -9% | 5%
Cc1cccc(NC(=O)c2cc(-c3ccc(C)s3)nc3ccccc23)n1 | -13% | 20µM*
SMILES | Cruzain inh Det | Cruzain noTriton
Cc1nc2ccc(NC(=O)c3c(-c4ccccc4)noc3C)cc2s1 | -7% | 16%
CCOc1ccccc1N1CSC2=C(C#N)C(c3c(OC)ccc4ccccc34)CC(=O)N2C1 (stereo unspecified) | -8% | 16µM*
O=C(NCc1ccco1)[C@@H]1CSC2c3ccccc3C(=O)N21 (stereo partly specified) | -4% | -1%
Cc1cccc(OCc2nnc(SCC(=O)N3CCCC3)n2C)c1 | 7% | 5%
Cc1ccc(S(=O)(=O)NC2c3cccc4cccc(c34)C2Sc2nncn2C)cc1 (stereo unspecified) | 2% | -8%
COc1ccc(OC)c(NC(=O)c2cc(-c3ccc(C)cc3O)n[nH]2)c1 | -2% | -25%
Cc1nc2cc(-c3ccc(Cl)cc3)nn2c(C)c1CCC(=O)N1CCN(c2ccccc2)CC1 | 3% | -3%
CC1(C(=O)NC23CC4CC(CC(C4)C2)C3)CC1(Cl)Cl (stereo unspecified) | 6% | 12%
CC(=O)c1ccc(S(=O)(=O)Nc2ccc(-c3cn4c(C)csc4n3)cc2)cc1 | -4% | 25µM*
O=C(OCCN=C1NS(=O)(=O)c2ccccc21)c1cccnc1 | -2% | 3%
COc1cc2[nH]c(=S)n(NC(=O)CC(C)C)c(=O)c2cc1OC | -6% | 8%
COc1cc(NCCCCCCCN)c2ncccc2c1 | -8% | 16µM*
Cc1ccc(C)c2nc3sc(C(=O)N4CCCc5ccccc54)c(N)c3cc12 | 5% | 3%
COc1ccc(O)c(C(=O)c2cc(C(=O)NCCc3ccccc3)c(=O)n(CCc3ccccc3)c2)c1 | -5% | -2%
N#CC1=C(N)n2c(s/c(=C\c3cccs3)c2=O)=C(C#N)C1c1cccs1 (stereo unspecified) | -24% | 25µM*
CCc1ccc(-c2c(C)sc(NC(=O)C3CCC3)c2C#N)cc1 | 0% | 16µM*
